# Bioassay records as filed in PubChem BioAssay.
# Many of the other results were omitted from the sample, so hits are more common in it than they were.
# ALOX12 inh – Primary qHTS assay for inhibitors of human arachidonate 12S-lipoxygenase (ALOX12): Round 2 | Polyunsaturated fatty acid lipoxygenase ALOX12 (Homo sapiens), P18054 | purified 12hLO, xylenol orange hydroperoxide absorbance | Potency, µM (top dose mostly 108 µM), without a hit: top-dose activity change, negative = inhibition, hits mostly inhibitors | 1.1% of 580,000 active | AID 1671190, 2021; also: % is scaled to controls: 0 for no effect and ±100 for the full control effect
# Target sequence (P18054 whole entry, looked up): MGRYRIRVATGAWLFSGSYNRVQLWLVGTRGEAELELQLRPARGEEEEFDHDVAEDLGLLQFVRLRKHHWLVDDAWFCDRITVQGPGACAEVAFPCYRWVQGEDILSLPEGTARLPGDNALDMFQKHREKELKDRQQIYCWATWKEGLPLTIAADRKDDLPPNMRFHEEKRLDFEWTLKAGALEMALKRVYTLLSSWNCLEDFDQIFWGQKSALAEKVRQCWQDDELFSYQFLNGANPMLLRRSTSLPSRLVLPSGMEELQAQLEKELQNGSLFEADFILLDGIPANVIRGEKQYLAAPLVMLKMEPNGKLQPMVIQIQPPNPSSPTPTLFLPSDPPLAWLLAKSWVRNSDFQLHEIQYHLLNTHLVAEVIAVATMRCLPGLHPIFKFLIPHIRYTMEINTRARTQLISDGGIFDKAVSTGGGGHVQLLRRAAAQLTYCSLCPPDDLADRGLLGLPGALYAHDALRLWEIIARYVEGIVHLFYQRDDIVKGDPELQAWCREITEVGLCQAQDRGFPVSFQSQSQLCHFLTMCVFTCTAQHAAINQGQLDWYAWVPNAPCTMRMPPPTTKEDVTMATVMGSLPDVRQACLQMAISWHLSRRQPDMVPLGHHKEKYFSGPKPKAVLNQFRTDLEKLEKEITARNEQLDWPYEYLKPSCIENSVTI
#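 Purified human 12hLO at 150 nM in 25 mM Hepes, 0.01% Triton X-100, pH 7.0, preincubated 15 min at room temperature with compound. Reaction started with 40 uM arachidonic acid, 30 min at room temperature. Hydroperoxide measured by Fe-xylenol orange, 573/405 nm absorbance ratio.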
# VDR inhibitor – Inhibitors of the vitamin D receptor (VDR): qHTS; Vitamin D3 receptor (Homo sapiens), P11473; VDR-SRC2-3 peptide fluorescence polarization, 2 h; Potency, µM, inactives show max response, negative = inhibition, usual class: inhibitors; 0.93% of 400,000 active; also: % is scaled to controls: 0 for no effect and ±100 for the full control effect
#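 Signal is fluorescence polarization, reporting how far test compounds block the interaction of VDR with the SRC2-3 coregulator peptide after a 2 h room-temperature incubation.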
# G9a block – qHTS Assay for Inhibitors of Histone Lysine Methyltransferase G9a. G9a H3K9 monomethylation, AlphaScreen, 2 h. Potency, µM (titrated, usually from 102 µM), for inactives: at the top dose activity, negative = inhibition, usual class: inhibitors. AID 504332, 2011. 8.8% of 350,000 active. Histone-lysine N-methyltransferase EHMT2 (Homo sapiens), Q96KQ7; also: % is scaled to controls: 0 for no effect and ±100 for the full control effect; nearly all actives have a fitted effect of over 75% in size
#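 Enzyme 20 nM + cpd, 15 min RT; add b-H3K9 pep 500 nM / SAM 20 uM; 2 h RT; anti-H3K9me1 Ab 0.5 ug/mL + SA donor / anti-rabbit acceptor beads 20 ug/mL each, 10 min; AlphaScreen read.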
# Sfp inh – qHTS Assay for Inhibitors of Bacillus subtilis Sfp phosphopantetheinyl transferase (PPTase) | 4'-phosphopantetheinyl transferase ffp (Bacillus subtilis), Q9F4F7 | Biochemical Sfp PPTase activity, qHTS | Potency, µM, for the others: largest response in the series, negative = inhibition, actives largely listed as inhibitors | 3.5% of 310,000 active | AID 1490, 2009;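 also: the enzyme is Sfp with the accession as filed and its product quenches rhodamine fluorescence; 0% = enzyme reaction without inhibitor and -100% = no enzyme wells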
#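 After 15 min at room temperature with compound, 15 nM Sfp received 5 uM rhodamine-CoA plus 12.5 uM BHQ-2-ybbR (50 mM Hepes pH 7.6, 10 mM MgCl2). Rate came from the fluorescence difference over 30 min, ex 525/em 598 nm.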
# Glioma ERSR ind – qHTS for Inducers of the Endoplasmic Reticulum Stress Response (ERSR) in Human Glioma: qHTS. U87-MG GRP78 promoter luciferase reporter, 16 h. Potency, µM, without a hit: at the top dose activation, usual class: activators. 0.02% of 420,000 active. AID 602332, 2012; also: series mostly up to about 76 µM; % of control where 0% means no effect; nearly all actives have a fitted effect of over 35% in size
#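 ERSR induction read as luciferase luminescence (Bright-Glo, 10 min at room temperature) in stably transfected human U87-MG glioma cells exposed to compounds for 16 h, using GRP78 as sensor.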
# Active calls of the source: *; ? = inconclusive; . = no result shown; [ ] = dose if it differs, or a comment. Calls follow the shape of the dose curve; as a rule, active = well fitted curve in the direction sought with a large enough effect; inconclusive = small, poorly fitted or top-dose-only effect, or another doubt; inactive = no such curve, though single readings can be large; an effect the other way counts as inactive or inconclusive. Potency is read from the fitted curve at half-maximal effect.
SMILES,ALOX12 inh,VDR inhibitor,G9a block,Sfp inh,Glioma ERSR ind
COc1ccc(C=C2CCc3ccccc3C2=O)cc1,0%,.,.,.,-9%
O=C(CSc1cn[nH]n1)Nc1cccc(C(F)(F)F)c1,14%,-12%,?,25%,0%
O=C(O)CCCc1ccc(Cl)c(Cl)c1,31%,.,.,.,.
COCCCn1c(=S)[nH]c2ncccc2c1=O,?,-7%,45µM*,11%,-4%
Cc1ccc(NC(=O)CN2CCN(C(=O)CCc3ncc(-c4ccc(C)c(C)c4)o3)CC2)cc1,16%,.,.,.,.
Cc1ccc(-c2nnc(Nc3cccc(Cl)c3)c3ccccc23)cc1S(=O)(=O)N1CCN(C)CC1,-9%,4%,7.9µM*,.,-3%
C=CCc1ccc(OCC(O)CN2CCN(Cc3ccc(Cl)cc3)CC2)c(OC)c1 (centres undefined),?,-14%,50µM*,-24%,-8%
COC(=O)c1cn(C)c2ccc(S(=O)(=O)N3CCCC3)cc2c1=O,14%,7%,50µM*,-24%,-4%
COc1cc(C2C=C(Nc3ccccc3)C(=O)N2c2ccccc2)ccc1O (centres undefined),1%,-29%,50µM*,?,5%
CCOc1ccc(-c2cnc(NCc3ccc(C(F)(F)F)cc3)n2C)cc1,?,4%,10µM*,.,-1%
Cc1cccc(-n2c(=S)[nH]c3c(oc4ccccc43)c2=O)c1,-22%,-17%,13µM*,-23%,-2%
NC(=O)NC(=O)CN1CCCC(c2nc3ccccc3o2)C1 (centres undefined),29%,.,.,.,.
S=c1ccss1,.,20µM*,.,?,-3%
Cc1ccc2nc(-c3ccc(O)c(O)c3)cn2c1,18µM*,16%,.,56µM*,-10%
CCOc1ccc(OCC)c(NC(=O)CN2CCN(CC)CC2)c1,?,-1%,20µM*,-3%,1%
Cc1cc(CSCC(=O)Nc2c(C)cccc2C)on1,0%,.,.,.,.
CCc1ccc(C(O)(c2ccccc2OC)C(CN2CCOCC2)c2ccccc2)cc1 (centres undefined),0%,1%,45µM*,-17%,-3%
CCc1cccc(C)c1NC(=S)NCc1ccc2c(c1)cc(C)n2C,?,-10%,40µM*,9%,-2%
CN(C)CCOc1ccc(C(C)(C)c2ccccc2)cc1,?,-9%,11µM*,45µM*,-4%
CCN(CC(=O)NC(=O)NC1CC1)C(C)c1ccc(C#N)cc1 (centres undefined),23%,.,.,.,.
CCCCOCCCNC(=O)CCSc1ccccc1,-3%,.,.,.,.
CCOC(=O)C1(Cc2cccc(OC)c2)CCCNC1 (centres undefined),56%,.,.,.,.
COC(=O)c1cn(CC(=O)N2C(C)CCCC2C)c2ccccc12 (centres undefined),-11%,0%,-29%[59 µM],10%,-2%
COC(=O)CSc1n[nH]c(=O)c2cc(-c3ccc(OC)c(OC)c3)nn12,1%,.,.,.,.
Cc1cccc(N/N=C/c2ccc(Cl)c(Cl)c2)c1,4µM*,.,.,.,.
SMILES,ALOX12 inh,VDR inhibitor,G9a block,Sfp inh,Glioma ERSR ind
CN(C)Cc1cccc(-c2cc3c(ccn3Cc3cccnc3)c(C3=CCOCC3)n2)c1,13%[176 µM],.,.,.,.
CC(C)N(Cc1cnn(C)c1)S(=O)(=O)c1ccc(F)c(F)c1,-53%,.,.,.,.
Cc1ccc(-c2ccc(/C=N/N=C3/NC(=O)C(CC(=O)O)S3)o2)c([N+](=O)[O-])c1 (centres undefined),-15%,?,13%[2.33 µM],20µM*,0%
Brc1ccc(N=NNc2ccccc2)cc1,?,0%,.,-6%,?
CC(=O)CC(C)(C)Nc1nc2ccc([N+](=O)[O-])cc2o1,?,12%,2%[59 µM],13%,0%
COC(=O)c1ccc(-c2nc(O)c3cnccn23)cc1,?,-10%,?,-1%,-1%
Cc1cccc(NC(=O)CSCC(=O)Nc2ccc(S(=O)(=O)N3CCCCC3)cc2)c1,?,-3%,32µM*,.,-3%
Cc1cccc(C(=O)OCC(=O)N2CCCCCC2)c1O,?,1%,16%[2.33 µM],.,2%
CN1CCCN(C(=O)c2cccc(Cl)c2)CC1,16%,-1%,-5%,22%,-4%
O=C1C(Cl)=C(Nc2ccccc2O)C(=O)N1c1ccccc1,-9%,?,7.9µM*,22µM*,4%
NC1=NC(=O)/C(=C/c2cccc(-c3ccc(S(N)(=O)=O)cc3)c2)S1,-26%,-3%,35µM*,-23%,-2%
CC/C(=C/c1sc2ccc(C)cc2[n+]1CCO)SC,?,?,.,28µM*,-2%
Cc1ccc(CNC(=O)CCc2ncc(-c3c(F)cccc3F)o2)cc1,-22%,.,.,.,.
Cc1ccc(S(=O)(=O)Nc2ccc(C(=O)N3CCOCC3)cc2)cc1,19%,-1%,0%,10%,-2%
CCN1CCN(CCCN(Cc2ccco2)C(=S)Nc2ccc(C)c(Cl)c2)CC1,-28%,-9%,35µM*,-38%,-1%
O=C1N=C(N2CCCC2C(=O)O)S/C1=C\c1ccco1 (centres undefined),-21%,?,25µM*,-26%,-2%
CC(C)(C(=O)N1CCN(C(=O)c2cc(=O)[nH]c3ccccc23)CC1)c1ccccc1,2%,.,.,.,.
CCOc1nnc(CN2CCN(c3cccc(F)c3C#N)CC2)s1,-1%,.,.,.,.
CCOc1ccc(NC(=O)Cn2cnc3c2c(=O)n(C)c(=O)n3C)cc1,-5%,.,.,.,.
